HPGD block: HPGD (human) dehydrogenase inhibition; P15428; purified HPGD, NADH fluorescence kinetic, PGE2 substrate; Potency, µM, inactives show at the highest dose activity change, negative = inhibition, actives largely listed as inhibitors; hit rate 4.3% among 150,000; AID 894; note: potency is the fitted concentration of half-maximal effect
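20 nM HPGD preincubated 15 min at room temperature with compound in 50 mM Tris-HCl pH 8, 0.01% Tween 20. Started with 1 mM NAD+ and 30 uM prostaglandin E2; NADH fluorescence (360/450 nm) read 5 times over 30-s intervals, last minus first.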
IMPase cell inh: cell-permeable inhibitors of inositol monophosphatase (IMPase); 120,000 tested, under 10 active; P97697; inhibition (IP1 accumulation), % at 46.1 µM; CHO-M1 cells, IP1 accumulation, HTRF TR-FRET ratio; active = well fitted curve in the direction sought with a large enough effect in the signal ratio, not every such curve was filed as active; inconclusive = small, poorly fitted or top-dose-only effect, or a change in a side signal; inactive = no such curve, though single readings can be large or run the other way; the % refers to the signal ratio;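 note: cells stimulated with carbachol in lithium chloride buffer; plate controls were DMSO basal wells for no effect and reference inhibitor wells for full effect; higher means more IMPase inhibition seen as more IP1 and lower FRET ratio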
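Measured: the HTRF emission ratio (665/620 nm) plus the 620 nm donor channel, each fitted to the Hill equation to give AC50. Cells were CHO-M1 given compounds up to 46 uM and a 30 min carbachol stimulation at 37C.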
ALDH1A1 inh: blocks purified human ALDH1A1 activity; P00352; Purified ALDH1A1, NADH fluorescence, propionaldehyde substrate; Potency, µM (doses to about 75.3 µM), inactives show at the highest dose activity, negative = inhibition, actives largely listed as inhibitors; hit rate 7.3% among 220,000;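 note: potency is the fitted concentration of half-maximal effect; plate controls were no enzyme wells and a reference inhibitor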
Target sequence (P00352 whole entry, looked up): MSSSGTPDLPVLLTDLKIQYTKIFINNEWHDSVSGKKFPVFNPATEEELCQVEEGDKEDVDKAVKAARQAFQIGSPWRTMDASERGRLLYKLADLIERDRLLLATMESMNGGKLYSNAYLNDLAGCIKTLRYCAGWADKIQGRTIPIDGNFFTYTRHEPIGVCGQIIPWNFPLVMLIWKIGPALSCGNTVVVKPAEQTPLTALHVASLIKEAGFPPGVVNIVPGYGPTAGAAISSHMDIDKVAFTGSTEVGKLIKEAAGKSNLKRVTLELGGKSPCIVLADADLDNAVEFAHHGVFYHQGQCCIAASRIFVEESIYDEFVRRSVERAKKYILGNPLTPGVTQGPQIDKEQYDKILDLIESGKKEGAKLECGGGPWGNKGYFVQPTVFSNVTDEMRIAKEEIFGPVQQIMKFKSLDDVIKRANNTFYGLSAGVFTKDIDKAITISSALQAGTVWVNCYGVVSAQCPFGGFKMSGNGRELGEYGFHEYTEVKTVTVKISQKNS
An asterisk follows results filed as active; ? = inconclusive; . = not tested or not shown; [ ] = remark or other dose. Sampled rows, rich in hits. Any-hit rate of the full collection: about 9%. Unless noted, calls come from the whole dose curve; as a rule, active = well fitted inhibition curve with a large enough effect (not every such curve was filed as active); inconclusive = small, poorly fitted or top-dose-only effect, or another doubt; inactive = no such curve, though single readings can be large or run the other way. Unless noted, % is set by controls: 0 for no effect and ±100 for the full control effect.

SMILES	HPGD block	IMPase cell inh	ALDH1A1 inh
CC1(C)NC(=O)N(CCOCCOc2ccc3ccccc3c2Br)C1=O	-25%	2	-8%
N#Cc1c(NC(=O)c2cnn3cccnc23)sc2c1CCCC2	.	.	13µM*
O=c1c2ccccc2cnn1Cc1n[nH]c(=S)n1-c1ccccc1	-12%	.	0%
COCC(=O)N1CCC2(CCCN(Cc3ccc(C#N)cc3)C2)CC1	-8%	.	-4%
CCN(CC)c1ccc(NC(=O)C(C)C)cc1	-2%	14	7%
CC(NC(=O)c1ccc(F)cc1)C(=O)NC1=NCCS1 (stereo not drawn)	.	.	8%
CCc1noc(C)c1C(=O)N1CCCC(CCC(=O)NCc2cccc(OC)c2)C1 (stereo not drawn)	.	.	5%
CC(NC(=O)OCc1ccccc1)C(=O)Oc1cc2oc(=O)cc(-c3ccccc3)c2cc1Cl (stereo not drawn)	?	-19	?
COc1ccc(-c2nc3ccccc3o2)cc1NC(=O)c1cc(Br)ccc1OC	.	-15	.
CC(C)c1ccc(NC(=O)C(c2ccccc2)N(C)C(=O)c2cnccn2)cc1 (stereo not drawn)	.	.	10µM*
CCOC(=O)N1C=CC(C)=C[C@@H]2[C@@H](N3C(=O)c4ccccc4C3=O)C(=O)N21	3%	.	2%
COc1ccc(N2COC3c4cccc5cccc(c45)C32)cc1 (stereo not drawn)	-20%	7	19µM*
CCn1c2ccccc2c2nnc(SCC(=O)N(C)C3CCS(=O)(=O)C3)nc21 (stereo not drawn)	-19%	.	?
O=C(OCn1ncc(Cl)c(Cl)c1=O)c1ccc(F)cc1	-13%	-3	1.1µM*
CCOCCCNC(=O)C1CCC(CNS(=O)(=O)c2ccc(Cl)cc2)CC1 (stereo not drawn)	-27%	9	?
O=C(O)CSC1CC(=O)N(c2cccc(Cl)c2)C1=O (stereo not drawn)	-3%	0	10µM*
COc1ccccc1NC(=S)N(CCCN1CCOCC1)Cc1ccccn1	-4%	.	3%
O=C(COC(=O)Cc1cn2ccsc2n1)NC12CC3CC(CC(C3)C1)C2	0%	-3	-6%
CCCc1cc(=O)[nH]c(SCc2cc(C(=O)OC)c(C)o2)n1	16µM*	-3	-10%
CCSc1nc2c(c(=O)[nH]c(=O)n2C)n1CC(O)COc1ccccc1C (stereo not drawn)	14µM*	1	28µM*
O=C1C2CCCN2C(c2ccc(F)cc2)N1c1ccc(Cl)cc1 (stereo not drawn)	-3%	-3	-14%
CCOC(=O)C1CCCN(c2c(N3CCN(c4ccccn4)CC3)c(=O)c2=O)C1 (stereo not drawn)	-5%	3	-4%
CSc1ccc(S(=O)(=O)Nc2ccc3c4c(cccc24)CC3)cc1	-13%	5	?
Cc1cc(C)n2nc(SCc3nnc(-c4ccccc4Br)o3)nc2n1	.	.	2%
CC1(C)CC(N=Cc2c(O)n(Cc3ccc4c(c3)OCO4)c(=O)c3ccccc23)CC(C)(C)N1	.	.	12%
SMILES	HPGD block	IMPase cell inh	ALDH1A1 inh
Cc1oc(-c2cc(F)ccc2F)nc1CN1CCN(c2ncnc3ccccc23)CC1	.	.	7.9µM*
CN(C)S(=O)(=O)c1ccc(NC(=O)CCNC(=O)c2ccc([N+](=O)[O-])cc2)cc1	.	.	10µM*
CCCOC(=O)c1c(N)sc(C(=O)OCC)c1C	-14%	.	-2%
COc1ccc2c(c1)OC[C@H]1c3cc4c(cc3O[C@@H]21)OCO4	-9%	.	1%
COC1=C[C@@H](C)C2CC3OC(=O)C[C@H]4C(C)=C(OC)C(=O)C([C@@]2(C)C1=O)[C@@]34C (stereo partly drawn)	-7%	.	4%
COc1ccc2nc(/N=C/c3c(C)[nH]n(-c4ccc(C)cc4C)c3=O)sc2c1	?	-4	-5%
O=C1CN(C(=O)CNCc2ccc(Cl)cc2)c2ccccc2N1	.	.	13µM*
O=C(CSc1nc2ccccc2c(=O)n1-c1ccc(F)cc1F)Nc1ccc2c(c1)CCC2	-21%	.	7%
O=[N+]([O-])c1cc(-c2nnc(Nc3ccc(O)cc3)c3ccccc23)ccc1N1CCOCC1	-9%	-5	?
COc1ccc(C(=O)C(CCC(CNC(C)(C)C)C(=O)c2ccc(OC)cc2)CNC(C)(C)C)cc1 (stereo not drawn)	-4%	.	8.9µM*
Cc1ccc2nc(SCC(=O)c3ccc(O)cc3O)[nH]c2c1	.	.	-8%
COC(=O)COc1nc(C)c2c(c1C#N)CC(C)(C)OC2	-16%	2	?
CCOc1cc(OCC)nc(S(C)(=O)=O)n1	-3%	.	5%
O=S(=O)(NCC1CCCO1)c1ccc(Cl)nc1 (stereo not drawn)	.	.	-5%
COCC(=O)Nc1ccccc1-c1ccccc1	.	.	-10%
CCC(=O)Nc1c(C)cc(C)cc1Cl	-19%	-2	3%
C[N+](C)(C)c1ccc(/C=N/Nc2nc(Cl)c(C#N)c(Cl)c2Cl)cc1	-24%	10	16µM*
CCCC(=O)Nc1ccccc1NC(=O)c1ccc(OC(C)=O)cc1	.	.	11%
COc1ccc(NS(=O)(=O)c2cc(OC)ccc2NC(=O)c2cc(C)oc2C)cc1	-19%	-7	3.2µM*
Cc1cc(O)c(/C=N/Nc2ccccc2)c(=O)o1	-30%	39	7.9µM*
Cc1ccccc1C(=O)NC(=S)NCC(=O)c1ccccc1	?	-1	-7%
N[C@H](C(=O)O)C1[C@H](C(=O)O)[C@H]1C(=O)O (stereo partly drawn)	-5%	0	-1%
COc1ccc(CCNC(=O)Cc2ccc([N+](=O)[O-])cc2)cc1OC	.	.	-1%
O=C1C(=O)c2c(C(=O)c3ccccc3)coc2-c2ccccc21	22µM*	13	?
CCOC(=O)C(CSCC(=O)c1ccc(Cl)cc1Cl)NC(=O)OC(C)(C)C (stereo not drawn)	?	3	7.9µM*
SMILES	HPGD block	IMPase cell inh	ALDH1A1 inh
O=C(C1CCC1)N1CCc2cc(S(=O)(=O)NC3CCCc4ccccc43)ccc21 (stereo not drawn)	?	-1	-9%
COc1cc(NC(=O)Cn2c(-c3cncs3)nc3ccccc32)cc(OC)c1OC	?	-18	?
Cc1cc(Nc2ccccc2Br)n2nc(C)nc2n1	?	.	3%
O=c1ccc2c(o1)/C(=C/C=C(Cl)Cl)CCC2	-22%	2	7.1µM*
CCN(/N=C/C=C/c1ccccc1)c1cc(=O)n(C)c(=O)[nH]1	-26%	-3	1%
N/N=C(\c1ccccc1)C12CN3CN(CN(C3)C1)C2	-3%	.	1%
CCC/C=C(\CCC)C(NC(=O)c1cccs1)c1ccc(C(F)(F)F)cc1 (stereo not drawn)	-9%	.	2%
Brc1ccccc1C1=Nn2c(nnc2-c2ccccc2)SC1	16µM*	3	?
O=S(=O)(NCCSc1ccccc1)c1ccc2c(c1)OCCO2	-17%	-6	0.56µM*
CCC1(C(=O)OC)NC(c2ccco2)C2C(=O)N(c3ccc(F)cc3)C(=O)C21 (stereo not drawn)	.	.	18µM*
O=C(O)CC/C(=N/Nc1ncc(C(F)(F)F)cc1Cl)C(=O)O	.	.	5%
Clc1ccccc1OCc1nnc(-c2ccccc2Br)o1	20µM*	5	?
COc1cccc(C(=O)NC2CCN(C(=O)N3c4ccccc4Sc4ccccc43)CC2)c1	-17%	-8[1.84 µM]	7%
COc1c(O)c(O)cc2c1oc1c3cc(C)ccc3oc(=O)c21	14µM*	.	-8%
COC(c1ccccc1Br)C(C)/C=C/CCO (stereo not drawn)	.	.	3.2µM*
